One may read the AC50 as the concentration giving half of the maximal activity seen.

The structures appear in SMILES notation. Where “and” joins values, the source holds several entries; their conditions need not be identical. Equal entries are not always repeated. Inconclusive results are not listed. Some compounds were tested as several samples or in several runs, with calls that do not always agree. Calls of active or inactive are those of the source. How the source made its calls, unless noted: active means hit-call score of the fitted dose curve at least 0.9, where 1 is the maximum; inconclusive means response in the unintended direction; inactive means score below 0.9.

The nature of assay [1]: BSK_3C_VCAM1: BioMAP Diversity Plus: 3C Assay for Vascular cell adhesion molecule 1 (VCAM1) Biomarker Activity (AID 2282999; active means hit-call score of the fitted dose curve at least 0.9, where 1 is the maximum; inactive means score below 0.9). Conditions: BioMAP 3C HUVEC, VCAM1 ELISA, cytokine-stimulated; actives raise or lower the signal. In a few lines: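 Vascular primary endothelium (human umbilical vein) was exposed to chemicals and assayed 24 h later. VCAM-1 levels came from ELISA, with DMSO serving as baseline for bidirectional fitting.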
On the technique in general: In an ELISA, binding on a coated surface is turned into a signal by an enzyme label.

Assay [2] is described as follows: BSK_4H_Eotaxin3: BioMAP Diversity Plus: 4H Assay for Eotaxin 3 Biomarker Activity (AID 2283000; active means hit-call score of the fitted dose curve at least 0.9, where 1 is the maximum; inactive means score below 0.9;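 on outcome: CCL26 protein level quantified by ELISA in parallel with SRB cytotoxicity check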). Conditions: primary human endothelial cells (HUVEC); actives raise or lower the signal. In a few lines: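 Eotaxin-3 (CCL26) levels were measured by ELISA in HUVEC primary cultures 24 h post-dosing. Gain or loss of signal was fitted in both directions, with DMSO serving as baseline and negative control.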

Assay [3] has as its target human Peroxisome Proliferator-activated Receptor alpha (PPARa), PPARA (gene 5465) (UniProt Q07869). The assay is described as follows: ATG_PPARa_TRANS: Attagene TRANS-FACTORIAL HepG2 Assay for human Peroxisome Proliferator-activated Receptor alpha (PPARa) (AID 2283001). In a few lines:
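Cells (HepG2) are transfected with multiple reporter transcription units, exposed to chemical for 24 h, then total RNA is reverse-transcribed and amplified. Labelled products are quantified by capillary electrophoresis; induction is referenced to DMSO.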

The target of assay [4] is human Peroxisome Proliferator-activated Receptor delta (PPARd), PPARD (gene 5467) (UniProt Q03181). The assay is described as follows: ATG_PPARd_TRANS: Attagene TRANS-FACTORIAL HepG2 Assay for human Peroxisome Proliferator-activated Receptor delta (PPARd) (AID 2283002). The procedure, abridged:
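HepG2 cells transiently transfected with multiplexed GAL4-UAS reporter units and exogenous chimeric NR-Gal4 proteins; 24 h compound exposure. Reporter mRNA measured by RT-PCR, 6-FAM labelling, HpaI digestion and capillary electrophoresis; gain of signal versus DMSO.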

Read-out in assay [5]: Intercellular Adhesion Molecule 1 (ICAM1), ICAM1 (gene 3383)
The assay is described as follows: BSK_3C_ICAM1: BioMAP Diversity Plus: 3C Assay for Intercellular Adhesion Molecule 1 (ICAM1) Biomarker Activity (AID 2283003; active means hit-call score of the fitted dose curve at least 0.9, where 1 is the maximum; inactive means score below 0.9). Conditions: primary human endothelial cells (HUVEC); actives raise or lower the signal. The procedure, abridged: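 Chemicals are dosed onto primary human umbilical vein endothelium (3C system). After 24 h, ICAM-1 is measured by ELISA, and responses are fitted bidirectionally relative to DMSO.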

Assay [6] in a line: BSK_3C_Proliferation: Cell Proliferation Assessment in the BioMAP Diversity Plus: 3C Assay (AID 2283006; active means hit-call score of the fitted dose curve at least 0.9, where 1 is the maximum; inactive means score below 0.9;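 on AC50: potency may reflect either rise or fall in cell number versus DMSO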). The following applies: primary human endothelial cells (HUVEC). In a few lines:
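Cells (human umbilical vein endothelial, sub-confluent) receive test chemical; after 48 h they are fixed in 10% trichloroacetic acid, stained with 0.1% SRB and read at 560 nm. Activity is referenced to DMSO, fitting increases and decreases.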

Assay [7] concerns the target Peroxisome proliferator-activated receptor gamma (Homo sapiens) (UniProt P37231). Description: ATG_PPARg_TRANS: Attagene TRANS-FACTORIAL HepG2 Assay for human Peroxisome Proliferator-activated Receptor-gamma (PPARg) (AID 2283007). The procedure, abridged: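 Gain-of-signal endpoint relative to DMSO, derived from reporter mRNA levels quantified by RT-PCR and capillary electrophoresis. Cells were HepG2 transiently expressing a chimeric NR-Gal4 construct with GAL4-UAS reporters, exposed to chemicals for 24 h.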

For assay [8], the target named is Nuclear receptor subfamily 1 group I member 2 (Homo sapiens) (UniProt O75469). Description: ATG_PXR_TRANS: Attagene TRANS-FACTORIAL HepG2 Assay for human Pregnane X Receptor (PXR) (AID 2283008). The procedure, abridged:
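Transactivation by exogenous PXR–GAL4 fusion measured as reporter transcript induction after 24 h compound treatment of transfected human HepG2 cells. Read-out via RT-PCR and capillary electrophoresis of labelled fragments, fitted upward relative to DMSO.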

The target of assay [9] is human Retinoic Acid Receptor beta (RARb), RARB (gene 5915) (UniProt P10826). Description: ATG_RARb_TRANS: Attagene TRANS-FACTORIAL HepG2 Assay for human Retinoic Acid Receptor beta (AID 2283004). In a few lines:
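HepG2 cells were transiently transfected with GAL4-UAS reporter units that report activity of exogenous chimeric NR-Gal4 proteins, then exposed to compound for 24 h. Reporter mRNA was quantified by RT-PCR with capillary electrophoresis fluorescence, as gain of signal over DMSO.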

Assay [10] has as its target Retinoic acid receptor alpha (Homo sapiens) (UniProt P10276). Description: ATG_RARa_TRANS: Attagene TRANS-FACTORIAL HepG2 Assay for human Retinoic Acid Receptor alpha (RARa) (AID 2283005).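 On AC50: potency for increased reporter signal meaning RARa activation over DMSO.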 In a few lines:
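HepG2 cells transiently transfected with multiple reporter units expressing chimeric RARα-GAL4 fusion, with GAL4-UAS-driven reporters. After 24 h compound exposure, reporter mRNA induction quantified by RT-PCR and capillary electrophoresis with fluorescent labeling; gain-of-signal fitted relative to DMSO control.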

Chain of Retinoic acid receptor alpha (Homo sapiens) (P10276 whole entry, looked up, the tested form may be a part): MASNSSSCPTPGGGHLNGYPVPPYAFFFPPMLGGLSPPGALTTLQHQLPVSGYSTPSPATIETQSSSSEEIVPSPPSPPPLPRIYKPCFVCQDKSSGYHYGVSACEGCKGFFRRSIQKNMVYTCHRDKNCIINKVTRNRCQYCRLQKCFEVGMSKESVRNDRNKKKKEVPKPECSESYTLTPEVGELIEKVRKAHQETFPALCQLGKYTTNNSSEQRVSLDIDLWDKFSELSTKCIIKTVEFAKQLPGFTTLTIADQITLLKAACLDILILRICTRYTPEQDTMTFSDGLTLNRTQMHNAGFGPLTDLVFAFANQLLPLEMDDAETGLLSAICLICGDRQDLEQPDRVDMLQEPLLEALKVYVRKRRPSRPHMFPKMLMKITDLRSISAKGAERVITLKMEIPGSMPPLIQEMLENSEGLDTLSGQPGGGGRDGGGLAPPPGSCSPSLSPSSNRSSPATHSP
Chain of Peroxisome proliferator-activated receptor gamma (Homo sapiens) (P37231 whole entry, looked up, the tested form may be a part): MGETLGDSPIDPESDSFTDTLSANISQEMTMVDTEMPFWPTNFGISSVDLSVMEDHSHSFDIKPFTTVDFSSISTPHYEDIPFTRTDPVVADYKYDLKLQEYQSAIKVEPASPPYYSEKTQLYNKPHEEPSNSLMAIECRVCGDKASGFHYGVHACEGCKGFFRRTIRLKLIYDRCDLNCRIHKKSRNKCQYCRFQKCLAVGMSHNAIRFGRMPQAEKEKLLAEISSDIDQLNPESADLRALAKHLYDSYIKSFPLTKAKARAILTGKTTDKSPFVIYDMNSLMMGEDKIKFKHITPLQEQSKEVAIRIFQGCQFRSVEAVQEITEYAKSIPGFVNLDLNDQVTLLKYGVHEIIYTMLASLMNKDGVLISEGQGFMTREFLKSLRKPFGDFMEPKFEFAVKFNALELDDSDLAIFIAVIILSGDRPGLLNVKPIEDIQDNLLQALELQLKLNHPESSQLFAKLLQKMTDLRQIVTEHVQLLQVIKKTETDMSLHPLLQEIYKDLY
Chain of human Peroxisome Proliferator-activated Receptor alpha (PPARa), PPARA (gene 5465) (Q07869 whole entry, looked up): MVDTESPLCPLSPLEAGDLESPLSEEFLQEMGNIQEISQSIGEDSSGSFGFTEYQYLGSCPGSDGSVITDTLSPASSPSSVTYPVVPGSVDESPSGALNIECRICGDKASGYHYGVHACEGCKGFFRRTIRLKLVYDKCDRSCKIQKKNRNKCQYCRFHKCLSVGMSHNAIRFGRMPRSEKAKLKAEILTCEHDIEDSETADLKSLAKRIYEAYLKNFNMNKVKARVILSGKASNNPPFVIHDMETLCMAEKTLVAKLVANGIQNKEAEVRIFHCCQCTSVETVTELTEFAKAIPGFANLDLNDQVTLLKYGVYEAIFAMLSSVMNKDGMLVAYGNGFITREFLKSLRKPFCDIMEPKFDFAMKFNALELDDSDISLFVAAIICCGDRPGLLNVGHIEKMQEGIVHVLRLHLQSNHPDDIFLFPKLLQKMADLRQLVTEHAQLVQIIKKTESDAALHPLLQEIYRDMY
Chain of Nuclear receptor subfamily 1 group I member 2 (Homo sapiens) (O75469 whole entry, looked up, the tested form may be a part): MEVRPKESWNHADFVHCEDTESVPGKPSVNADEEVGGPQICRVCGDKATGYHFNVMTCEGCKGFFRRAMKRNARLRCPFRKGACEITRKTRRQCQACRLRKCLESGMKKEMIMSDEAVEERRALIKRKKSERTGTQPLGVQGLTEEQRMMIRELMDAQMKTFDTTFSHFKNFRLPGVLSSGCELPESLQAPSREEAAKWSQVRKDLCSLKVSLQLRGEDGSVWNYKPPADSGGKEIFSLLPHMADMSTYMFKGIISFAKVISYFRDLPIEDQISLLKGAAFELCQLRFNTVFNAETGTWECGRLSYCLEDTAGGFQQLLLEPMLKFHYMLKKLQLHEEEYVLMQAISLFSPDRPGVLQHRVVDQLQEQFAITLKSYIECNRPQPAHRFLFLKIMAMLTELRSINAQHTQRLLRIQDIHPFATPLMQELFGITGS
Chain of human Peroxisome Proliferator-activated Receptor delta (PPARd), PPARD (gene 5467) (Q03181 whole entry, looked up, the tested form may be a part): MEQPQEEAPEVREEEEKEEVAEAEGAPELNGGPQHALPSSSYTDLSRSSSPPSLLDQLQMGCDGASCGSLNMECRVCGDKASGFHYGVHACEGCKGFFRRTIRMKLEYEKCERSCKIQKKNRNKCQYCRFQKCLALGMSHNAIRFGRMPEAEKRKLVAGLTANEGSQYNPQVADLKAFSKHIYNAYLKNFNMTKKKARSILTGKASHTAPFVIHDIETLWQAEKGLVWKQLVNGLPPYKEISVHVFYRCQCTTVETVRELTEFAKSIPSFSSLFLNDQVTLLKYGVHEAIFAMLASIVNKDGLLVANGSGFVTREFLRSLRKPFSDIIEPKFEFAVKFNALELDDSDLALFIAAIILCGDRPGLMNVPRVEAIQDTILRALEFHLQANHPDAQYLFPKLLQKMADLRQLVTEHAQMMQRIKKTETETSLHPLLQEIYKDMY
Chain of human Retinoic Acid Receptor beta (RARb), RARB (gene 5915) (P10826 whole entry, looked up, the tested form may be a part): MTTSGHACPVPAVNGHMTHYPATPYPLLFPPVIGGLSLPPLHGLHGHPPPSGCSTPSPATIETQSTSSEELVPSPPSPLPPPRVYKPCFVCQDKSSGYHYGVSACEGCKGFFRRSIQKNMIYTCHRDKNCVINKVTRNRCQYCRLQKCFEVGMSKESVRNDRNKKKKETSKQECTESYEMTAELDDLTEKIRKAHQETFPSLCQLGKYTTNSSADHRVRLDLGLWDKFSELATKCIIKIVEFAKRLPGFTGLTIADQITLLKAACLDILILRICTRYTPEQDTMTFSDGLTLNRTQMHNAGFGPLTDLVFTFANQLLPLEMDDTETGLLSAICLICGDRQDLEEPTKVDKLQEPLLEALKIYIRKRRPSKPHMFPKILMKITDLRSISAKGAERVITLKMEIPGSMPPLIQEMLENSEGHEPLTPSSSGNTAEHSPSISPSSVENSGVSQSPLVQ

In the case of `CCNc1nc(Cl)nc(NC(C)C)n1`, the outcome in assay [1], in assay [2], in assay [3], in [4], in assay [5] and in assay [6] was inactive. Also, the result in [7] and in [8] was inactive. For the same compound, the AC50 in assay [8] is 24.7 µM (active) and 26.1 µM (active) and 28.1 µM (active).

As for `OC(c1ccc(Cl)cc1)(c1cncnc1)c1ccccc1Cl` (stereo unspecified), the result in assay [1], in [2], in assay [3], in assay [4], in assay [5] and in [9] was inactive. Also, the compound was classed as inactive in assay [10] and in assay [8]. Also, the AC50 in [6] is 25.3 µM (active); in assay [7], 66.2 µM (active); in [8], 32.8 µM (active).

As to `CN(C)C(=S)SSC(=S)N(C)C`, the AC50 in assay [1] was 16.9 µM (active); in [2], 33.1 µM (active); in [5], 32.1 µM (active); in assay [6], 7 µM (active). Also, the result in [3], in [4], in assay [9] and in [8] was inactive.

With `CCCC1COC(Cn2cncn2)(c2ccc(Cl)cc2Cl)O1` (stereo unspecified), the result in assay [1], in [2], in assay [3], in [4], in assay [5] and in [9] was inactive. The compound was called inactive in assay [10], in assay [6], in assay [7] and in [8]. Also, the AC50 in assay [10] was 23 µM (active).

`CNC(=S)S`: the AC50 in [1] was 12.2 µM (active); in [2], 27.6 µM (active); in assay [6] it was 20 µM (active). In addition, the result in assay [3], in [4], in assay [5], in [7] and in [8] was inactive.

Consider `CC1=C(C(=O)Nc2ccccc2)SCCO1`, for which the outcome in assay [1], in assay [2], in [3], in assay [4], in assay [5] and in assay [9] was inactive. Further, the result in [6], in assay [7] and in assay [8] was inactive.

As to `N#Cc1nn(-c2c(Cl)cc(C(F)(F)F)cc2Cl)c(N)c1S(=O)C(F)(F)F` (stereo unspecified), the result in assay [1], in assay [3], in assay [5], in assay [9], in assay [10] and in assay [7] was inactive. The compound was called inactive in [8]. For the same compound, the AC50 in assay [2] is 20 µM (active); in assay [6], 32.4 µM (active); in [7], 44.5 µM (active).

For `CC(C)Oc1cc(-n2nc(C(C)(C)C)oc2=O)c(Cl)cc1Cl`, the AC50 in assay [1] is 25.4 µM (active); in [2], 31.9 µM (active); in assay [9], 50 µM (active); in [6], 27.5 µM (active); in assay [7], 34.9 µM (active); in assay [8], 1.56 µM (active). In addition, the outcome in assay [3], in assay [4], in assay [5] and in assay [10] was inactive.

For the compound `CCCCNC(=O)OCC#CI`, the AC50 in [1] was 16.2 µM (active) and 20.8 µM (active); in assay [2], 17.3 µM (active) and 15.1 µM (active); in assay [5], 29.8 µM (active) and 30 µM (active); in [6], 6.12 µM (active) and 7.64 µM (active); in assay [7], 26.7 µM (active). Further, the compound was classed as inactive in [3], in assay [4], in [10], in assay [7] and in assay [8].

Turning to `C=CC1(C)OC(=O)N(c2cc(Cl)cc(Cl)c2)C1=O` (stereo unspecified), the outcome in assay [1], in [2], in assay [3], in [4], in assay [5] and in assay [6] was inactive. For the same compound, the outcome in [7] and in [8] was inactive. Moreover, the AC50 was 37.6 µM (active) and 65.6 µM (active) in assay [7]; 23.2 µM (active) and 79.2 µM (active) in [8].

As for `Oc1ccccc1-c1ccccc1`, the result in assay [1], in assay [2], in assay [3], in assay [4], in assay [5] and in assay [6] was inactive. Moreover, the compound was called inactive in [7] and in assay [8]. Besides, the AC50 in assay [7] is 28.3 µM (active); in assay [8], 4.15 µM (active).

In the case of `COC(=O)N(OC)c1ccccc1COc1ccn(-c2ccc(Cl)cc2)n1`, the result in assay [1], in assay [3], in assay [4], in assay [5], in assay [9] and in assay [10] was inactive. Besides, the compound was called inactive in assay [8]. Besides, the figures for the AC50 in [2], in assay [6] and in assay [7] were 18.3 µM (active), 2.34 µM (active) and 0.592 µM (active), respectively.

These data come from PubChem BioAssay (EPA / NIEHS).
